The list is not random: actives were taken first. Their share in the collection is about 9.2%.
Rab9 promoter act: qHTS Assay for Rab9 Promoter Activators | Huh7 Rab9 promoter-luciferase reporter, luminescence, 24 h | Potency, µM (highest dose often 9.22 µM), usual class: activators | hit rate 2.8% among 320,000; further: nearly all actives have a fitted effect of over 60% in size
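Using Huh7 cells stably transfected with Rab9 promoter–luciferase, compounds were incubated 24 h at 37 °C, 5% CO2; luciferase luminescence was read 10 min after reagent addition.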
ELG1 DNA repair: qHTS screen for small molecules that inhibit ELG1-dependent DNA repair in human embryonic kidney (HEK293T) cells expressing luciferase-tagged ELG1; HEK293T ELG1-luciferase reporter, luminescence, 16 h; DNA damage induced by 5-fluorouridine; Potency, µM (series often up to 46.1 µM), actives largely listed as inhibitors; hit rate 2.3% among 330,000; further: nearly all actives have a fitted effect of over 55% in size
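In this reporter screen, reduction of luminescence relative to DMSO vehicle indicated activity. Compounds and 5-fluorouridine were added together to 2,000 cells per well, incubated for 16 hr at 37 °C, then developed with ONE-Glo.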
NPC1 promoter act: qHTS Assay for NPC1 Promoter Activators | hit rate 2.4% among 320,000 | Potency, µM (series often up to 9.22 µM), usual class: activators | Huh7 NPC1 promoter luciferase reporter, 24 h; further: nearly all actives have a fitted effect of over 60% in size
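Cells: Huh7 expressing luciferase under the NPC1 promoter, 1500/well. Seeded 2 h, compound added, incubated 24 h at 37 °C. Luciferase reagent, 10 min ambient, then luminescence.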
ELG1 genotoxic: qHTS screen for small molecules that induce genotoxicity in human embryonic kidney (HEK293T) cells expressing luciferase-tagged ELG1; HEK293T ELG1-luciferase reporter, luminescence, 16 h; AID 504466, 2011; Potency, µM (highest dose often 46 µM), actives largely listed as activators; hit rate 1.3% among 330,000; further: nearly all actives have a fitted effect of over 60% in size
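Step 1: seed 2,000 HEK293T ELG1-luciferase cells per well. Step 2: add compound or DMSO, incubate 16 hr at 37 °C. Step 3: ONE-Glo, 30 min at room temperature, read luminescence.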
FLuc modulator: qHTS profiling assay for firefly luciferase inhibitor/activator using purifed enzyme and Km concentrations of substrates (counterscreen for miR-21 project) | purified FLuc, Km substrates, luminescence inhibition | hit rate 6.9% among 360,000 | Potency, µM (highest dose often 57.5 µM), hits mostly inhibitors | Luciferin 4-monooxygenase (Photinus pyralis), P08659; further: nearly all actives have a fitted effect of over 55% in size
Target sequence (P08659 whole entry, looked up): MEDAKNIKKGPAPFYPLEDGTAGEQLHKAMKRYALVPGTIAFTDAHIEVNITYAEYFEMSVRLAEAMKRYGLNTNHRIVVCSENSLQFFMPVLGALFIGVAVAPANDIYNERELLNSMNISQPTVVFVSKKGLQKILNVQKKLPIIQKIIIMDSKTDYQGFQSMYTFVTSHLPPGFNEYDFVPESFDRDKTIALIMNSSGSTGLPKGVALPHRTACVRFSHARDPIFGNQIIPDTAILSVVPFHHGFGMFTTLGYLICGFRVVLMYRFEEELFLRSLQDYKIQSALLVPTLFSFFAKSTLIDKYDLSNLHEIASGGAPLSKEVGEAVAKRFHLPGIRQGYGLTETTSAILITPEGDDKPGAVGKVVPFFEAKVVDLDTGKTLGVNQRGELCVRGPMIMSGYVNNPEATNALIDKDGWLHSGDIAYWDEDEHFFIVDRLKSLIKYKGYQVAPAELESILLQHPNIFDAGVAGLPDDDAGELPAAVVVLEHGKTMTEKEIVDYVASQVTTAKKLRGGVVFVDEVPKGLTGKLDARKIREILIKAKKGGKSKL
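Purified P. pyralis luciferase (10nM final) with 10uM D-luciferin and 10uM ATP (Km levels) in 50mM Tris acetate pH 7.5, 10mM Mg acetate, 0.01% Tween-20, 0.05% BSA; qHTS 6-point titration, ~60 µM downward; luminescence read.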
SMN2 splice enh: qHTS Assay for Enhancers of SMN2 Splice Variant Expression. hit rate 2.8% among 210,000. HEK293 SMN2-luciferase splicing reporter, luminescence, 30-36 h. Potency, µM (titrated, usually from 46.1 µM), hits mostly activators. AID 1458, 2008; further: nearly all actives have a fitted effect of over 55% in size
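HEK293 cells carry an SMN2 […]–luciferase reporter in which exon 7 inclusion puts luciferase in frame. Cells were plated 10-12 h before compound addition, then incubated 30-36 h at 37C. ONE-Glo luminescence was read; sodium butyrate at 4.5 mM final served as control.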
Hits are given with their value; n = inactive; u = inconclusive; x = no result given; [ ] = remark or other dose. The call rests on the fitted dose curve; in most records, active means well fitted curve in the direction sought with a large enough effect; inconclusive means small, poorly fitted or top-dose-only effect, or another doubt; inactive means no such curve, though single readings can be large; an effect the other way counts as inactive or inconclusive.

SMILES | Rab9 promoter act | ELG1 DNA repair | NPC1 promoter act | ELG1 genotoxic | FLuc modulator | SMN2 splice enh
CCN(Cc1cnn(C)c1)C(=O)c1ccc(OC2CCN(S(=O)(=O)N(C)C)CC2)cc1 | n | u | n | n | n | x
CSCC[C@H](NC(=O)N1CCn2c1nc1ccccc12)C(=O)NCc1ccc(C)cc1 | n | n | n | n | n | x
COCCn1c(=O)[nH]c2cc(C(=O)Nc3cc(OC)c(OC)c(OC)c3)ccc2c1=O | n | u | n | n | n | x
COc1cccc(CN2C(=O)C(C)N(C(=O)c3c(F)cccc3F)c3ccccc32)c1 (stereo not given) | n[1.84 µM] | u | n | n | n | x
COc1cccc(CNC(=O)CCCN2C(=O)CSc3c2c(C)nn3-c2ccccc2)c1OC | x | x | x | x | n | x
Cc1ccc(-c2nc3ccccc3[nH]2)cc1NC(=S)NC(=O)c1ccccc1Br | n | u | n | n | 5.36µM | n
COc1cc(/C=N/Nc2snc(SC)c2C#N)cc(OC)c1OC | n | n | n | n | u | n
COc1cc(-c2nc(-c3ccc(NC(=O)c4ccc(Br)o4)cc3)no2)cc(OC)c1OC | n | 10.3µM | n | n | u | n
C#CC(CC)(CC)NC(=O)c1cc(S(=O)(=O)N2CCCCC2)ccc1N1CCOCC1 | n | n | n | n | n | x
COc1ccc2c(c1)C1=NN(/C(C)=C/C(C)=O)C(c3ccc(F)cc3)C1CC2 (stereo not given) | n | u | n | u | 27µM | n
N=C(c1ccc([N+](=O)[O-])cc1)N1CCCCC1 | n | n | n | n | n | n
O=C(Nc1ccc(N2CCCC2)cc1)c1cccc(Cl)c1 | 0.251µM | u | 0.316µM | 1.16µM | 0.675µM | x
Cc1coc2cc3oc(=O)c(CCC(=O)N4CCC(C(=O)O)(c5ccccc5)CC4)c(C)c3cc12 | n | n | n | n | n | x
O=C(N/N=C/c1c(Cl)cccc1Cl)c1ccccc1F | n | u | n | n | n | n
CCCCOC(=O)n1c(=S)oc2cc(Cl)ccc21 | n | u | n | n | 16.9µM | n
Cc1cccc(-n2c(C)cc(C(=O)NC3CCCCC3)c2C)c1 | 3.55µM | u | u | u | 21.3µM | u
Cc1ccc(NC(=O)OCc2cc(-c3ccccc3)on2)cc1 | n | u | n | n | u | n
CC(C)(Oc1ccc(Br)cc1)C(=O)Nc1cc(-c2nc3ccccc3[nH]2)ccc1Cl | x | x | x | x | n | n
COc1ccc(/C=C/C(=O)Nc2nc(C)c(C(=O)N(C)C)s2)cc1 | n | n | n | n | 19µM | n
O=C(c1ccc2c(=O)n3c(nc2c1)CCCCC3)N1CCN(c2ccc([N+](=O)[O-])cc2)CC1 | n | u | n | n | n | x
O=C(N/N=C/c1cccc(O)c1)c1cc(C2CC2)nc2ccccc12 | n | n | n | n | u | x
Cc1cc(NC(=O)CCC(=O)N(CC(C)C)C(C(=O)NC(C)(C)C)c2ccccc2Cl)no1 (stereo not given) | n | n | n | n | n | x
CCCN1CCN(c2cc3c(cc2F)c(=O)c(S(=O)(=O)c2ccc(Cl)cc2)cn3C)CC1 | x | x | x | x | n | x
O=C(CCCOc1ccc(Cl)cc1)N1CCCCCC1 | n | u | n | 16µM | n | n
O=C(NC1CCCN(Cc2ccc(Cl)cc2)C1)c1c(F)ccc(F)c1F (stereo not given) | n | n | n | n | n | x
SMILES | Rab9 promoter act | ELG1 DNA repair | NPC1 promoter act | ELG1 genotoxic | FLuc modulator | SMN2 splice enh
NC(=O)C1CCN(C(=O)c2cc3c(s2)CCCC3)CC1 | 1.41µM | u | 1.78µM | n | n | x
COC(=O)C1CCN(c2csc3ccc(Cl)cc3c2=O)CC1 | x | x | x | x | 7.6µM | x
CCCN(C(=O)CCc1ccc(OC)cc1)c1c(N)n(Cc2ccccc2)c(=O)[nH]c1=O | x | n | x | n | x | x
Cc1ccc2oc(C(=O)NCC3CCOCC3)c(C)c2c1 | u | n | u | n | n | x
O=C(O)c1ccc(NC(=O)c2cn(-c3ccccc3)nc2-c2cccc(Cl)c2)cc1 | n | n | n | n | 3.8µM | x
COc1ccc(NC(=O)c2cc(C3CC3)on2)c(OC)c1 | u | u | u | 18µM | u | 20µM
COc1cc(OC)cc(-c2cc3ccc(OC)cc3cn2)c1 | u | u | u | u | 0.269µM | x
COCCOC(=O)c1c(NC(=O)CN2CCOCC2)sc(C(N)=O)c1C | n | n | n | n | n | n
CN(C)C(=O)CCc1nc(-c2ccc(C(C)(C)C)cc2)no1 | 3.16µM | u | 2.51µM | u | 5.36µM | n
CCOc1cccc2c1OC(c1cc(OC)c(OC)c(OC)c1)N1N=C(c3ccc(C)o3)CC21 (stereo not given) | n | u | n | u | 3µM | u
CCc1cccc(NC(=O)CCc2c(C)nn(-c3ccc(N4CCOCC4)nn3)c2C)c1 | n | n | n | n | 17µM | x
Nc1ccc2nc(-c3cccc(-c4nc5ccc(N)cc5[nH]4)n3)[nH]c2c1 | n | n | n | n | 9.5µM | x
CN1CCN(Cc2ccc(OCc3ccccc3)cc2)CC1 | u | u | u | u | 13µM | n
Clc1cc(Cl)c2nc(N3CCCCC3)sc2c1 | 4µM | u | 2.8µM | u | 8.5µM | u
COc1ccc(-c2cn3cc(C(F)(F)F)cc(Cl)c3n2)cc1 | 2.2µM | u | u | 5.8µM | 3µM | 2.8µM
CCN(CC)C(=O)COC(=O)c1cc(-c2ccco2)nc2ccccc12 | n | n | n | n | u | n
CCOc1ccc(NC(=O)CN(C)C(=O)c2c(-c3ccccc3Cl)noc2C)cc1OCC | n | n | n | n | n | x
Cc1ccc(CC(=O)Nc2ncc([N+](=O)[O-])s2)cc1 | u | u | u | n | 15.1µM | 12.6µM
Cc1ccc(C(=O)Nc2ncccc2S(=O)(=O)c2ccccc2)cc1 | 2.8µM | u | 2.8µM | u | 11µM | x
CC(C)(C)c1ccc(OCc2ccc(C(=O)NCc3cccnc3)o2)cc1 | 1.3µM | u | 2.8µM | u | 17µM | u
CC(C)(C)OC(=O)NCCC(=O)N/N=C/c1ccc2nccnc2c1 | n | n | n | n | n | x
Cc1cc(C)c(NC(=O)COC(=O)CCn2c(C)csc2=O)c(C)c1 | n | n | n | n | n | x
Cc1ccc(Nc2cccccc2=O)cc1 | 3.5µM | u | u | u | 15µM | x
Cc1cc(OCC(=O)Nc2cnn(CCCC(=O)O)c2)ccc1[N+](=O)[O-] | n | n | n | n | n | x
O=C(COC(=O)COc1ccccc1Cc1ccccc1)Nc1cccnc1Cl | n | n | n | n | n | 5.62µM
O=[N+]([O-])c1ccccc1NC(=S)N/N=C/c1ccc(O)c(O)c1 | u | u | u | 3.7µM | 19µM | x
CCOC(=O)NNc1nncc2ccccc12 | n | n | n | n | n | n
CC(=O)C[C@@H](O)CC(=O)[C@@H]1OC(=O)CCCCC/C=C/Cc2ccccc21 | x | n | x | n | x | x
O=C(NC(=S)NNC(=O)c1cccs1)c1ccccc1 | n | n | n | u | n | x
